Data as given in PubChem BioAssay AID463195 (Sanford-Burnham Center for Chemical Genomics, 2010).
Among all 330,000 compounds or so, about 4,600 (1.4%) were called active. Only a selection was taken, and actives are over-represented in it overall. A number with no mark means an inactive call.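 The calls were made as follows: active = inhibition of 40% or more at the single tested concentration; inactive = the rest.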

Test: growth inhibitors of isogenic TIM10 control yeast, primary screen, counter-screen for tim10-1 yeast inhibitor project, luminescence, uHTS (AID 463195);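 also: wild-type TIM10 isogenic control strain grown at permissive 25 °C; 0% = DMSO yeast wells and 100% = minimal medium wells without yeast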
Conditions: S. cerevisiae TIM10 strain growth, BacTiter-Glo luminescence, 24 h; at 10 µM; hits give high values

Structure (SMILES)	inhibition
CC(=O)Nc1ccc(/C=C/C(=O)c2ccccc2)cc1	26.1%
Cc1ccccc1NCC(=O)N/N=C\c1ccc([N+](=O)[O-])s1	56% (active)
CC(=O)c1ccc(OC(=O)N2CCOCC2)cc1	9.97%
Cc1ccccc1-c1nc(C#N)c(NCc2ccco2)o1	46.8% (active)
COC(=O)c1ccc(Oc2nc(Nc3ccc(F)cc3)nc(N3CCCC3)n2)cc1	-20.4%
Cc1ccc(NS(=O)(=O)c2ccc3c(c2)n(C)c(=O)c(=O)n3C)c(C)c1	-2%
O=[N+]([O-])c1ccc2nc(-c3ccccn3)[nH]c2c1	13.4%
COc1ccc2[nH]cc(CCN3C(=O)c4ccc(C(=O)O)cc4C3=O)c2c1	-1.99%
CCOCCCn1c(SCC(=O)Nc2cc(OC)ccc2OC)nc2ccccc2c1=O	11.4%
Nn1cnnc1N/N=C/c1cc([N+](=O)[O-])c(Cl)cc1Cl	-10.5%
Cc1cc(C(C)(C)C)cc(C)c1N	-4.47%
CCN(CC)CC(=O)c1c[nH]c2ccc(OC)cc12	-7.94%
COc1ccc(C(=O)Nc2ccccc2C(=O)N/N=C/c2ccccc2OC)cc1	64.2% (active)
COCCOC(=O)C1=C(C)N=c2s/c(=C\c3cccs3)c(=O)n2C1c1cccs1 (stereo not drawn)	21.4%
CCCn1nc(C(=O)NNC(=O)CCOc2ccccc2OCC)c2ccccc2c1=O	13.7%
Fc1ccccc1/C=C1\CCCC2=C1Nc1ncnn1C2c1ccccc1F (stereo not drawn)	48.1% (active)
COc1ccc(CN2CCCC(C(=O)N3CCCCC3)C2)cc1 (stereo not drawn)	-13%
CCc1ccc2nc(N(CCCN(C)C)C(=O)c3ccc4c(c3)OCCO4)sc2c1	13.5%
COc1cc([N+](=O)[O-])ccc1NC(=O)COC(=O)CCOc1ccc(C)cc1	49% (active)
O=C(c1ccc(-n2cnnn2)cc1)N1CCN(C(c2ccccc2)c2ccccc2)CC1	2.74%
Oc1ccccc1C1=NN(c2ccccc2)C(c2ccccc2)C1 (stereo not drawn)	49% (active)
Cn1c(Nc2ccccc2)cc(=O)n(C)c1=O	0.045%
COCCN1C(=O)c2oc3c(C)cc(C)cc3c(=O)c2C1c1cccc(O)c1 (stereo not drawn)	-2.19%
O=C(/C=C/c1cccs1)c1cc(Cl)ccc1OC(=O)N1CCOCC1	52.9% (active)

Structure (SMILES)	inhibition
O=C1c2ccccc2C(=O)c2c1cccc2N1CCN(Cc2ccccc2)CC1	41.3% (active)
CN1CCC2(CC1)NC(=O)NC2=O	-10.9%
Cn1c(=O)c2c(SCC(=O)NCC3CCCO3)nc(CC(C)(C)C)nc2n(C)c1=O (stereo not drawn)	20.8%
COC(=O)c1c(NC(=O)C2CC(C)=C(C)CC2C(=O)O)sc2c1CCCCC2 (stereo not drawn)	20.6%
Cc1cc(=O)n2nc(N3CCCC(C(=O)N4CCN(C)CC4)C3)sc2n1 (stereo not drawn)	2.79%
COc1ccc(CN2C(CC(=O)Nc3cccnc3)c3ccc(C(F)(F)F)cc3S2(=O)=O)cc1 (stereo not drawn)	-7.66%
Cc1cc(C)c([N+](=O)[O-])cc1-c1ccc(/C=N/NC(=O)c2nonc2N)o1	-9.15%
COc1cc(CC(=O)N2CCC(n3nccc3NC(=O)C3CC3)CC2)cc(OC)c1OC	-1.91%
O=C(O)c1cccc2c1C(=O)N(C1CCCCC1)C2	17.6%
O=C(Nc1cccc(NC(=O)N2CCN(c3ccccc3)CC2)c1)N1CCN(c2ccccc2)CC1	-4.11%
COc1ccc(Cn2c(=O)cc(C)[nH]c2=S)cc1	8.93%
O=S(=O)(Nc1cccc(Oc2ccc(Cl)cc2)n1)c1ccc(F)cc1	37.9%
CC1CCC(NC(=O)C2c3ccccc3C(=O)N2Cc2ccc3c(c2)OCO3)CC1 (stereo not drawn)	0.084%
CS(=O)(=O)N(CC(=O)Nc1ccc(Cl)c(Cl)c1)C1CCCCC1	27.6%
Cc1onc(C(=O)NCc2ccc(F)cc2)c1[N+](=O)[O-]	-0.126%
O=C(Nc1ccc(F)cc1)c1cc2c(s1)CCCC2	14%
N#C/C(=C(\O)C(F)(F)F)c1nnc2n1CCCCC2	-10.3%
NC(=O)c1ccsc1NC(=O)c1ccco1	8.27%
O=C1C2N=NN(CC(=O)N3N=C(c4cccc5ccccc45)CC3c3ccccc3)C2C(=O)N1c1ccccc1 (stereo not drawn)	22.8%
COc1ccccc1N1N=C(c2cccs2)CC1c1ccccc1 (stereo not drawn)	23%
COc1ccc(/C=C(\C#N)C(=O)OCC(=O)N(C)C2CCS(=O)(=O)C2)cc1 (stereo not drawn)	4.8%
COc1ccc(C(=O)O/N=C(\N)Cc2ccc(Cl)cc2Cl)cc1OC	85.8% (active)
N/C(Cc1ccc([N+](=O)[O-])cc1)=N\OC(=O)COc1ccc2ccccc2c1	44.4% (active)
Cc1ccc(C)c(NC(=O)C2Cc3ccccc3CN2C(=O)OCc2ccccc2)c1 (stereo not drawn)	27.9%

Structure (SMILES)	inhibition
Cc1ccc2nc(-c3ccc(Br)cc3)cn2c1	40.3% (active)
CC1(C)CC(CCC(=O)Nc2ccccc2Cl)C(=O)O1 (stereo not drawn)	1.62%
CN(CC(=O)Nc1cccc(F)c1)C(=O)CC1CCCC1	7.55%
S=C(NCCCc1ccccc1)Nc1ccc(Br)cc1	43.1% (active)
CC(C)NS(=O)(=O)c1ccc(CCC(=O)N2CCOCC2)cc1	-1.05%
COc1ccc(N2C(=O)CC(Sc3n[nH]c(-c4ccc(C)cc4)n3)C2=O)cc1 (stereo not drawn)	54% (active)
Cc1cc(C)c2c(-c3ccc(F)cc3)c(C#N)c(=O)n(C)c2n1	11.3%
O=C(NCCN1C(=O)S/C(=C\c2cccnc2)C1=O)c1ccc(S(=O)(=O)N2CCCC2)cc1	2.86%
CSCCC(NS(=O)(=O)c1ccc(C)cc1)C(=O)N1CCCC1 (stereo not drawn)	-9.58%
CCn1c(=O)c(=O)n(CC)c2cc(S(=O)(=O)N3CCc4ccccc43)ccc21	14.7%
CC1CC(C)CN(CCC(=O)Nc2ccc3c(c2)CCC3)C1 (stereo not drawn)	-5.01%
CS(=O)(=O)c1sc2nc(-c3ccccc3)cc(-c3ccccc3)c2c1N	46.7% (active)
CC(=O)c1ccc(N2Cc3ccccc3C2)cc1	8.18%
COc1ccc(Oc2cn[nH]c2-c2ccc(OC)cc2O)cc1	45.7% (active)
COC(=O)CNC(=O)C(CCSC)NC(C)=O (stereo not drawn)	-26.2%
FC(F)(F)c1cnc(Oc2ccccc2-c2nnc(-c3ccc(Cl)cc3)o2)c(Cl)c1	92.4% (active)
CC(C)C(NC(=O)C1CCC(C(C)(C)C)CC1)C(=O)NCCCN1CCCCC1 (stereo not drawn)	6.75%
COc1ccccc1-c1nnc(-c2ccc(F)cc2)o1	14.8%
N/C(=N/O)c1cccn1Cc1ccccc1[N+](=O)[O-]	-10.5%
CC1CC(=S)Nc2ccccc2N1Cc1ccccc1 (stereo not drawn)	46.2% (active)
CCCCn1c(N)c(N(CCC(C)C)C(=O)c2ccc([N+](=O)[O-])o2)c(=O)[nH]c1=O	-3.66%
O=C(N/N=C/c1c[nH]c2ccccc12)c1cc2ccccc2o1	49.3% (active)
Cc1nc(-c2ccc(Cl)cc2)sc1C1(C)CC(c2ccc(Br)cc2)=NO1 (stereo not drawn)	7.58%
Cc1cccc(C)c1NC(=O)N1CC(C)OC(C)C1 (stereo not drawn)	-0.538%

Structure (SMILES)	inhibition
CCCN1CCn2c3c(c4cc(Br)ccc42)CCCC31 (stereo not drawn)	6.43%
O=C(Nc1ccc(-c2csc(Nc3cccc(C(F)(F)F)c3)n2)cc1)c1cccc(C(F)(F)F)c1	14.2%
COCCNC(=O)/C(C#N)=C/c1cccc(OCc2ccccc2)c1	55.7% (active)
CC1CC2=C(CC1/C=N/NC(N)=S)C(C)(C)CCC2 (stereo not drawn)	13.8%
COc1cc(/C=N/NC(=O)c2cccnc2)ccc1OC(=O)c1cccc(Br)c1	14.7%
O=C(COC(=O)c1ccccc1Br)Nc1nnc(-c2ccccc2)o1	-0.697%
O=c1ccc2cc(S(=O)(=O)Nc3ccccc3F)ccc2o1	4.92%
Cc1c(CNCCc2ccccc2)c(C(=O)O)c(C)n1-c1ccccc1	-4.69%
CC(C)CCn1cnc2c1c(=O)n(CC(=O)NC(N)=O)c(=O)n2Cc1ccccc1	2.63%
CCOC(=O)CCCNC(=O)COC(=O)c1cc(Br)c(Br)s1	10.3%
CC(OC(=O)c1cc2ccccc2o1)C(=O)Nc1ccc(N2CCOCC2)cc1 (stereo not drawn)	3.94%
c1ccc2c(c1)CSc1sccc1C2=C1CCNCC1	1.38%
CC(=O)N/C(=C\c1ccc(F)cc1)C(=O)NC(Cc1ccccc1)C(=O)O (stereo not drawn)	-0.026%
CCC1CCC2(CC1)NC(=O)N(CC(=O)Nc1ccc(OC)cc1)C2=O (stereo not drawn)	-4.33%
CCOC(=O)C(=CNc1cccc(C)n1)C(=O)OCC	-4.77%
O=C(CN1CCCCC1)N1c2ccccc2Sc2ccc(C(F)(F)F)cc21	13.9%
COc1ccccc1/C=C/CN1CCC(CO)(Cc2ccccc2)CC1	-1.7%
COc1ccc(C)cc1NC(=O)C(Sc1ccccc1)c1ccccc1 (stereo not drawn)	2.49%
COC(=O)c1ccc(C2C3=C(Nc4nnnn42)c2ccccc2OC3)cc1 (stereo not drawn)	27.5%
CN(C)C(=O)CCC(=O)N1CCCCC1C(=O)Nc1ccc(Oc2ccccc2F)cc1 (stereo not drawn)	3.39%
Cc1cc(-c2nnc(SCC(=O)Nc3ccc(S(N)(=O)=O)cc3)n2N)n[nH]1	-1.79%
